Inhibition data for 40 compounds are collected here from ChEMBL document CHEMBL3433997, “St. Jude Leishmania screening dataset” (2016).

In the first experiment the target is Hexose transporter 1 (Plasmodium falciparum) (UniProt O97467). Kind of experiment: ST_JUDE_LEISH: Cytotoxicity at 2uM final concentration against transgenic Leishmania Mexicana promastigotes LmPfHT that are glucose transport deficient and complemented with the Plasmodium falciparum hexose transporter. Activity is measured by DNA content using SYBR green in vitro. Format: functional.
In the case of `Brc1cccc(Nc2nccc(Nc3ccc(Oc4ccccc4)cc3)n2)c1`, the inhibition (usually the relative decrease from the control value, in per cent) is 5.97%.
Consider `Nc1ccc2c(N)c3ccccc3nc2c1`, for which the inhibition was found to be 0.2%.
Take `c1ccc2c(CNCCCCCCNCc3c(OCC4CC4)ccc4ccccc34)c(OCC3CC3)ccc2c1`: the inhibition came to 69.8%.
On the same count and under the same terms, with `CCN(CC)CCn1c(=N)n(CC(O)c2ccc(Cl)c(Cl)c2)c2ccccc21` (stereo not given) the figure was 5.43%.
Consider `COC(=O)CCCOc1cc(Cc2cnc(N)nc2N)cc(OC)c1OC`, for which the inhibition was found to be 6.32%.
Same read-out and setting: with `O=C(NCCCCCN1CCC(c2c[nH]c3ccccc23)CC1)Nc1ccc(Cl)cc1Cl` the figure was 2.01%; with `COc1ccc(CC(=O)Nc2ccc(Nc3nc(C)cc(N(C)C)n3)cc2)cc1`, 17.7%.
On the same count and under the same terms, to `COC(=O)c1cc(C(=O)CN(Cc2ccccc2)C(C)C)ccc1O` belongs 5.9%.
Still for that read-out and setting: with `CCCn1cc2c(ccc3nc(N)nc(N)c32)n1` the figure was 0.8%.
For `CCCCCOc1ccc(N2C(N)=NC(N)=NC2(C)C)cc1`, the inhibition amounted to 2.59%.
Still for that read-out and setting: to `CC(c1cccc(S(=O)(=O)NCc2cccc(C(F)(F)F)c2)c1)N1CCC(N2CCCCC2)CC1` (stereo not given) belongs 7.23%; to `CC[C@H](C)CNC(=O)c1ccnc(-c2cccc(CN(C)C3CCN(C)CC3)c2)c1`, 2.4%.
On the same count and under the same terms, to `OCCN1CCN(c2ccc(Nc3ccnc4cc5ccccc5cc34)cc2)CC1` belongs 33.3%; to `COc1ccc(CC(=O)NC2CCN(c3ccnc4cc(Cl)ccc34)C2)cc1` (stereo not given), -0.22%.
Same read-out and setting: to `COc1cc(Cc2cnc(N)nc2N)cc(OCCNC(=O)OCc2ccccc2)c1OC` belongs -1.55%; to `CCN(CC)CCCC(C)N=c1cc(C=Cc2ccc([N+](=O)[O-])cc2)[nH]c2ccc(OC)cc12` (stereo not given), 5.16%.
Turning to `COc1ccc(NS(=O)(=O)c2ccccc2Br)cc1N1CCN(C)CC1`, the inhibition was -0.27%.
Regarding `CN(C)Cc1ccc(-c2cc3c(Nc4ccc(OCc5cccc(F)c5)c(Cl)c4)ncnc3s2)[nH]1`, the inhibition is 2.19%.
The same measure, in the same setting: to `O=S(=O)(Nc1ccc(CCN2CCC(N3CCCCC3)CC2)cc1)c1cccc2cccnc12` belongs 3.39%; to `Cc1ccc2sc(N(CCCn3ccnc3)C(=O)c3ccco3)nc2c1C`, 2.76%; to `CCCCCCN1CCC(NCc2ccc(Cl)cc2)CC1`, 7.61%.
`C=CCc1cc(Cc2cnc(N)nc2N)c2ccc(C)nc2c1O`: the inhibition turned out to be 1.88%.
Still for that read-out and setting: with `O=S(=O)(Nc1cccc(CCN2CCC(N3CCCCC3)CC2)c1)c1cccc2ccccc12` the figure was 2.76%.
The same measure, in the same setting: with `CCN(CC)CCN(Cc1ccc(-c2ccc(C(F)(F)F)cc2)cc1)C(=O)Cn1nc(-c2ccc(C(F)(F)F)cc2)ccc1=O` the figure was 2.04%.
On to `COc1ccc2[nH]c(C)cc(=NN=Cc3ccccc3F)c2c1`, for which the inhibition was determined as 2.87%.
The same measure, in the same setting: to `CC1CCCN(S(=O)(=O)c2cc(Br)cc3c2N(C(=O)C2CC2)CC3)C1` (stereo not given) belongs 2.33%; to `CN1CCCN(Cc2cccc(-c3cccc(NS(=O)(=O)c4cccc5cccnc45)c3)c2)CC1`, 10.8%.
Same read-out and setting: with `O=C(NC1CCCCN(Cc2ccccc2O)C1)c1cccc(Cl)c1` (stereo not given) the figure was 1.65%.
On the same count and under the same terms, with `O=S(=O)(NCCN1CCCC1)c1ccc(-c2ccc(CNC3Cc4ccccc4C3)cc2)cc1` the figure was 0.85%.
For the compound `Cc1ccc2[nH]c(-c3ccccc3N)cc2c1`, the inhibition came out at 4.5%.
Same read-out and setting: to `COc1ccc(-c2cccc(NC(=O)c3cccs3)c2)cc1CN1CCCN(C)CC1` belongs 0.37%; to `NS(=O)(=O)CCc1cccc(Nc2nccc(-c3c(-c4cccc(NC(=O)c5c(F)cccc5F)c4)nn4ccccc34)n2)c1`, 8.18%; to `O=C(/C=C/c1ccc(Cl)cc1)NCCCCCN1CCCN(C(=O)Nc2ccc(Cl)c(C(F)(F)F)c2)CC1`, 2.68%.
Consider `Nc1nccc(-c2ccc3c(/C=C/c4ccccc4)cnc(N)c3c2)n1`, for which the inhibition came out at 24.5%.
On the same count and under the same terms, with `N=c1n(CCN2CCCCC2)c2ccccc2n1CC(=O)c1cccc([N+](=O)[O-])c1` the figure was 4.32%; with `Fc1ccc2[nH]c(-c3cccc(-c4ccc(CN5CCC(CCN6CCCCC6)CC5)cc4)c3)nc2c1`, 4.58%.
Same read-out and setting: with `Cc1nc(N)nc(N)c1OCc1ccc(Cl)c(Cl)c1` the figure was 1.73%; with `COc1cc(-n2c(CN3CCCC3)nc3cc(-c4ccc(Cl)cc4)sc3c2=O)ccc1OCCN1CCCC1`, 2.69%.
The same measure, in the same setting: to `N#Cc1ccc2c(c1)CN(C1CCC(NC(=O)/C=C/c3cc(C(F)(F)F)cc(C(F)(F)F)c3)CC1)CCC2` (stereo not given) belongs 1.36%.
With `CN(C)Cc1ccc(-c2ccc3ccnc(N)c3c2)cc1`, the inhibition was 4.43%.

For another experiment, the target named is Glucose transporter (Leishmania mexicana) (UniProt O61059). Kind of experiment: ST_JUDE_LEISH: Cytotoxicity at 2uM final concentration against transgenic Leishmania Mexicana promastigotes LmGT2 that are glucose transport deficient and complemented with the L. Mexicana glucose transporter 2. Activity is measured by DNA content using SYBR green in vitro. Format: functional.
Consider `Brc1cccc(Nc2nccc(Nc3ccc(Oc4ccccc4)cc3)n2)c1`, for which the inhibition is -0.46%.
On the same count and under the same terms, with `Nc1ccc2c(N)c3ccccc3nc2c1` the figure was -1.77%; with `c1ccc2c(CNCCCCCCNCc3c(OCC4CC4)ccc4ccccc34)c(OCC3CC3)ccc2c1`, 37.4%.
Same read-out and setting: to `CCN(CC)CCn1c(=N)n(CC(O)c2ccc(Cl)c(Cl)c2)c2ccccc21` (stereo not given) belongs 12.9%; to `COC(=O)CCCOc1cc(Cc2cnc(N)nc2N)cc(OC)c1OC`, 9.19%; to `O=C(NCCCCCN1CCC(c2c[nH]c3ccccc23)CC1)Nc1ccc(Cl)cc1Cl`, 2.92%.
On to `COc1ccc(CC(=O)Nc2ccc(Nc3nc(C)cc(N(C)C)n3)cc2)cc1`, for which the inhibition turned out to be 1.53%.
On the same count and under the same terms, to `COC(=O)c1cc(C(=O)CN(Cc2ccccc2)C(C)C)ccc1O` belongs 4.16%; to `CCCn1cc2c(ccc3nc(N)nc(N)c32)n1`, 0.23%; to `CCCCCOc1ccc(N2C(N)=NC(N)=NC2(C)C)cc1`, 2.5%.
On the same count and under the same terms, with `CC(c1cccc(S(=O)(=O)NCc2cccc(C(F)(F)F)c2)c1)N1CCC(N2CCCCC2)CC1` (stereo not given) the figure was 7.91%; with `CC[C@H](C)CNC(=O)c1ccnc(-c2cccc(CN(C)C3CCN(C)CC3)c2)c1`, 2.59%; with `OCCN1CCN(c2ccc(Nc3ccnc4cc5ccccc5cc34)cc2)CC1`, 21.7%.
Still for that read-out and setting: with `COc1ccc(CC(=O)NC2CCN(c3ccnc4cc(Cl)ccc34)C2)cc1` (stereo not given) the figure was -0.25%; with `COc1cc(Cc2cnc(N)nc2N)cc(OCCNC(=O)OCc2ccccc2)c1OC`, -1.22%.
Turning to `CCN(CC)CCCC(C)N=c1cc(C=Cc2ccc([N+](=O)[O-])cc2)[nH]c2ccc(OC)cc12` (stereo not given), the inhibition came to 2.98%.
On the same count and under the same terms, with `COc1ccc(NS(=O)(=O)c2ccccc2Br)cc1N1CCN(C)CC1` the figure was 3.86%; with `CN(C)Cc1ccc(-c2cc3c(Nc4ccc(OCc5cccc(F)c5)c(Cl)c4)ncnc3s2)[nH]1`, 2.33%.
The same measure, in the same setting: with `O=S(=O)(Nc1ccc(CCN2CCC(N3CCCCC3)CC2)cc1)c1cccc2cccnc12` the figure was 1.88%.
On the same count and under the same terms, with `Cc1ccc2sc(N(CCCn3ccnc3)C(=O)c3ccco3)nc2c1C` the figure was 2.79%; with `CCCCCCN1CCC(NCc2ccc(Cl)cc2)CC1`, 4.28%; with `C=CCc1cc(Cc2cnc(N)nc2N)c2ccc(C)nc2c1O`, 0.24%.
On to `O=S(=O)(Nc1cccc(CCN2CCC(N3CCCCC3)CC2)c1)c1cccc2ccccc12`, for which the inhibition stood at 3.28%.
As to `CCN(CC)CCN(Cc1ccc(-c2ccc(C(F)(F)F)cc2)cc1)C(=O)Cn1nc(-c2ccc(C(F)(F)F)cc2)ccc1=O`, the inhibition came to 2.83%.
On the same count and under the same terms, to `COc1ccc2[nH]c(C)cc(=NN=Cc3ccccc3F)c2c1` belongs -2.38%.
Still for that read-out and setting: to `CC1CCCN(S(=O)(=O)c2cc(Br)cc3c2N(C(=O)C2CC2)CC3)C1` (stereo not given) belongs 1.02%; to `CN1CCCN(Cc2cccc(-c3cccc(NS(=O)(=O)c4cccc5cccnc45)c3)c2)CC1`, 2.53%.
The same measure, in the same setting: to `O=C(NC1CCCCN(Cc2ccccc2O)C1)c1cccc(Cl)c1` (stereo not given) belongs -1.89%; to `O=S(=O)(NCCN1CCCC1)c1ccc(-c2ccc(CNC3Cc4ccccc4C3)cc2)cc1`, -2.78%.
Take `Cc1ccc2[nH]c(-c3ccccc3N)cc2c1`: the inhibition was 4.49%.
Consider `COc1ccc(-c2cccc(NC(=O)c3cccs3)c2)cc1CN1CCCN(C)CC1`, for which the inhibition was -1.25%.
Still for that read-out and setting: with `NS(=O)(=O)CCc1cccc(Nc2nccc(-c3c(-c4cccc(NC(=O)c5c(F)cccc5F)c4)nn4ccccc34)n2)c1` the figure was 1.61%; with `O=C(/C=C/c1ccc(Cl)cc1)NCCCCCN1CCCN(C(=O)Nc2ccc(Cl)c(C(F)(F)F)c2)CC1`, 2.81%.
As to `Nc1nccc(-c2ccc3c(/C=C/c4ccccc4)cnc(N)c3c2)n1`, the inhibition worked out at 0.5%.
Turning to `N=c1n(CCN2CCCCC2)c2ccccc2n1CC(=O)c1cccc([N+](=O)[O-])c1`, the inhibition is 0.59%.
With `Fc1ccc2[nH]c(-c3cccc(-c4ccc(CN5CCC(CCN6CCCCC6)CC5)cc4)c3)nc2c1`, the inhibition was found to be 10.4%.
The same measure, in the same setting: to `Cc1nc(N)nc(N)c1OCc1ccc(Cl)c(Cl)c1` belongs 2.48%; to `COc1cc(-n2c(CN3CCCC3)nc3cc(-c4ccc(Cl)cc4)sc3c2=O)ccc1OCCN1CCCC1`, 0.37%; to `N#Cc1ccc2c(c1)CN(C1CCC(NC(=O)/C=C/c3cc(C(F)(F)F)cc(C(F)(F)F)c3)CC1)CCC2` (stereo not given), 0.57%.
On the same count and under the same terms, with `CN(C)Cc1ccc(-c2ccc3ccnc(N)c3c2)cc1` the figure was 1.95%.
